Hits are enriched below; roughly 3.7% of the tested compounds scored in any of these assays.
GLP1R inv ag – qHTS of GLP-1 Receptor Inverse Agonists (Inhibition Mode); Glucagon-like peptide 1 receptor (Homo sapiens), P43220; HEK293 GLP-1R CRE-luciferase, luminescence, 24 h; GLP-1R form is constitutively active; Potency, µM (doses to about 38.3 µM), for inactives: at the highest dose activity change, negative = inhibition, actives largely listed as inhibitors; hit rate 1.6% among 410,000; also: % is scaled to controls: 0 for no effect and ±100 for the full control effect; nearly all actives have a fitted effect of over 55% in size
Target sequence (P43220 whole entry, looked up): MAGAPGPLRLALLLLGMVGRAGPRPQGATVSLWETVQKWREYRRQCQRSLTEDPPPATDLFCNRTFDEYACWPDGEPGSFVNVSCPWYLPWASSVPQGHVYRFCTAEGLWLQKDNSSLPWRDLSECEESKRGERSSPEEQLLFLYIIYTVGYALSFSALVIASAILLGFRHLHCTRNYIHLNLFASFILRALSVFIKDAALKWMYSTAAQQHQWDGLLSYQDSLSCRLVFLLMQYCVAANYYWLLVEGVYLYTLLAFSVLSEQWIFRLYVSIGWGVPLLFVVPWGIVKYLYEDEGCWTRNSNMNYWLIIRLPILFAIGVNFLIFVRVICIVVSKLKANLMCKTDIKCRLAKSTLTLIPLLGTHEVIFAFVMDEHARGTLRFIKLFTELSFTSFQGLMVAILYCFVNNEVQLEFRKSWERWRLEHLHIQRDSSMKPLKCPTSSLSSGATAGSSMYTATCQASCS
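Stable HEK293 clone (constitutively active GLP-1R + cAMP-response luciferase); 200 cells/uL plated, 12 h pre-culture, compound 24 hr, 37 deg C/5% CO2; detection reagent 12 min RT; luminescence.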
ATXN2 expr inh – Primary qHTS for Inhibitors of ATXN expression | HEK-293 ATXN2-luciferase reporter, luminescence, 24 h | Potency, µM (highest dose often 57 µM), inactives show top-dose activity change, negative = inhibition, usual class: inhibitors | hit rate 0.72% among 360,000 | AID 1745845, 2022; also: % is scaled to controls: 0 for no effect and ±100 for the full control effect; nearly all actives have a fitted effect of over 55% in size
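qHTS (up to 57 uM final) was run with 24 h compound exposure of reporter cells at 37 °C. Each well was multiplexed: SteadyGlo luminescence measured ATXN2-luciferase expression after a fluorogenic Gly-Phe-AFC viability readout (25 uM final).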
TGFb SMAD3 inh – qHTS for Inhibitors of TGF-b. hit rate 1.2% among 410,000. HepG2 CAGA-GFP TGF-b/SMAD3 reporter, GFP fluorescence, 18 h; TGF-beta stimulated, 500 pg/mL final. AID 588855, 2011. Potency, µM (titrated, usually from 46.1 µM), without a hit: top-dose activity, negative = inhibition, usual class: inhibitors; also: % is scaled to controls: 0 for no effect and ±100 for the full control effect; nearly all actives have a fitted effect of over 65% in size
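Inhibition of TGF-beta-driven CAGA-GFP reporter expression in HEPG2 cells is measured by cellular GFP fluorescence after 18 h stimulation with 500 pg/mL recombinant TGF-beta in 1% FBS medium at 37 degrees C.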
GLP-1R agonist – qHTS of GLP-1 Receptor Agonists; hit rate 0.007% among 380,000; Glucagon-like peptide 1 receptor (Homo sapiens), P43220; Potency, µM (top dose mostly 45.6 µM), for the others: at the highest dose activation, usual class: activators; HEK293 GLP-1R CRE-luciferase, luminescence, 4-6 h; cells express a hypersensitive GLP-1R form; AID 624172, 2012; also: % of control where 0% means no effect
HepG2 tox – qHTS for Inhibitors of TGF-b: Cytotox Counterscreen; HepG2 CAGA-GFP viability, ATP luminescence, 18 h; Potency, µM (doses to about 46.1 µM), for inactives: at the highest dose activity change, negative = cytotoxicity, actives largely listed as cytotoxic; hit rate 0.76% among 410,000
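HepG2 CAGA-GFP cells (1000/well, DMEM with 1% FBS) received compound, then TGF-beta at 500 pg/mL final, and were incubated 18 hours at 37 degrees C. Viability was read by CellTiter-Glo luminescence. Media-only wells were set as complete cell-killing and DMSO as no toxicity.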
S2 tox – Viability Counterscreen for Primary qHTS for Inhibitors of ATXN expression; S2 cells (HEK-293 line with an ATXN2-luciferase reporter) viability, CellTiter-Fluor protease fluorescence, 24 h; Potency, µM (series often up to 56.7 µM), usual class: cytotoxic; hit rate 0.49% among 400,000; AID 651635, 2014; also: nearly all actives have a fitted effect of over 40% in size
* hit, by the source's call; i = inactive; ? = inconclusive; . = not tested or not shown; ! = not active in a repeat. Calls follow the shape of the dose curve; as a rule, active = well fitted curve in the direction sought with a large enough effect; inconclusive = small, poorly fitted or top-dose-only effect, or another doubt; inactive = no such curve, though single readings can be large; an effect the other way counts as inactive or inconclusive. Potency is read from the fitted curve at half-maximal effect.

SMILES | GLP1R inv ag | ATXN2 expr inh | TGFb SMAD3 inh | GLP-1R agonist | HepG2 tox | S2 tox
COc1ccc2c(c1)CCc1c(C(=O)Nc3ccn(Cc4ccc(C)cc4)n3)noc1-2 | 0% | 10µM* | -17% | -8% | -39% | 18µM*
COc1ccc(OC)c(NC(=O)CSc2c3c(nc4ccccc24)CCCC3)c1 | ? | ? | ? | . | 13µM* | .
Oc1ccc(Br)cc1-c1cc(-c2ccccc2Cl)[nH]n1 | ? | 4% | -29% | 0% | -22% | i
COc1ccc(S(=O)(=O)N(CC(=O)Nc2ccc(OC)cc2OC)c2ccc(Cl)cc2)cc1 | ? | -9% | 0% | -4% | -31% | i
c1ccc(-c2noc(-c3ccno3)n2)nc1 | 10% | . | 8% | 8% | 8% | i
O=C(CCl)c1ccc2[nH]c(=O)oc2c1 | 11% | . | ? | 1% | 10µM* | i
Cc1ccc(C)c(NC(=O)CSc2nccn2-c2cccc(C)c2C)c1 | 13µM* | -21% | ? | . | -32% | i
COc1ccc(S(=O)(=O)N2CCN(c3nc(-c4ccccc4)nc4ccccc34)CC2)cc1 | . | . | -20% | . | -34% | .
O=C(CN1C2=NCCN2c2ccccc21)c1ccc2c(c1)OCO2 | ? | -34% | -25% | 1% | -8% | 16µM*
COc1ccc(CN2CCC(n3cc(C(=O)N4CCCC4)nn3)CC2)c(OC)c1C | . | . | . | . | . | i
O=C(c1cccnc1)C1CCCN(Cc2ccc3c(c2)CN(C(=O)c2cn4ccccc4n2)CCO3)C1 (stereo not given) | . | . | . | . | . | i
CC1c2cc3c(cc2CCN1C(=O)c1ccc(Cl)cc1)OCCCO3 (stereo not given) | ? | -24% | -28% | 13% | -2% | i
Cc1ccccc1Nc1sc(C(=O)c2ccccc2)c(N)c1C(=O)NCc1ccc(Cl)cc1 | ? | ? | ? | . | -82% | ?
C[C@H](CO)N1C[C@H](C)[C@H](CN(C)CC2CCCCC2)Oc2ccc(NS(=O)(=O)c3ccc(F)cc3)cc2CC1=O | ? | ? | ? | 6% | -105% | 28µM*
Cc1cccc(OCCNC(=O)c2cccc(Oc3ccc(C(F)(F)F)cc3[N+](=O)[O-])c2)c1 | 2.5µM* | -31% | -17% | -2% | 3% | i
O=C(/C=C/c1ccccc1Cl)c1cccnc1 | -29% | 5% | ? | -32% | 11µM* | i
Cc1ncc2c(c1CNS(=O)(=O)N(C)C)CCN(C(=O)/C=C/c1ccccc1)C2 | . | . | . | . | . | i
O=C(Nc1ccccc1)c1nn(-c2ccccc2)c(=O)cc1C(F)(F)F | 2% | -24% | -19% | -9% | 5% | i
NC(c1ccccc1)c1csc(Nc2cc(Oc3ccccc3)ncn2)n1 (stereo not given) | -9% | 0% | ? | -6% | 11µM* | ?
CNC(=O)c1[nH]cnc1C(=O)N[C@@H](Cc1ccccc1)C(=O)OC(C)(C)C | 10% | -4% | -6% | -1% | -9% | i
CCCCN(CCCC)C(=S)[S-].CCCCN(CCCC)C(=S)[S-].[Zn+2] | . | . | . | . | . | 8.9µM*
COC1=C(Br)C(=O)c2ncccc2C1=O | ? | 15µM* | ? | -30% | -52% | 24µM*
CN(C)CCC1Sc2ccccc2Oc2ccccc21 (stereo not given) | ? | -15% | -1% | 10% | -50% | i
Cc1cc(O)c(C(C)C)cc1C1(c2cc(C(C)C)c(O)cc2C)OC(=O)c2ccccc21 | ? | ? | 13µM* | -6% | 14µM* | .

Compound activity (PubChem BioAssay)
